Source: PubChem BioAssay (EPA / NIEHS)
Inconclusive results are not listed. Calls of active or inactive are those of the source. Rule for the calls, unless noted: active = hit-call score of the fitted dose curve at least 0.9, where 1 is the maximum; inconclusive = response in the unintended direction; inactive = score below 0.9.

Columns and labels:
[1] = read-out: X-box binding protein 1 (XBP1), XBP1 (gene 7494); experiment: LTEA_HepaRG_XBP1: Life Technologies and Expression Analysis (LTEA) Assay for X-box binding protein 1 (XBP1) using HepaRG (AID 2283540; active = hit-call score of the fitted dose curve at least 0.9, where 1 is the maximum; inactive = score below 0.9); conditions: mRNA level, 48 h; actives raise or lower the signal
Procedure, shortened: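 Differentiated human HepaRG cells in serum-free induction medium exposed 48 h in duplicate to eight half-log concentrations up to 100 uM in 0.5% DMSO. XBP1 mRNA measured by Fluidigm TaqMan qRT-PCR, normalized to ACTB, GAPDH, POLR2A; bidirectional fitting against DMSO.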

[2] = LTEA_HepaRG_LDH_cytotoxicity: Cytotoxicity Assessment in the Life Technologies and Expression Analysis (LTEA) Assay (AID 2283563)
Procedure, shortened: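 Differentiated HepaRG cells in serum-free induction medium, exposed 48 h in duplicate to 8 half-log concentrations up to 100 uM in 0.5% DMSO. Cytotoxicity from LDH measured in spent medium, fit relative to DMSO.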

[3] = TOX21_p53_BLA_p2_viability: Viability Assessment in the Tox21 HCT-116 p53 Agonism Beta-lactamase Assay, Phase 2 (AID 2283591);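 note: compound exposure lasted 16 h at 37 °C; actives lower the ATP signal meaning cytotoxicity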
Procedure, shortened: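 Cytotoxicity readout: CellTiter-Glo ATP luminescence, 30 min at room temperature, after the beta-lactamase read. Cells were HCT116 exposed 16 h at 37C to compounds pin-transferred at 217-fold dilution from DMSO stocks.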

[4] = TOX21_p53_BLA_p3_viability: Viability Assessment in the Tox21 HCT-116 p53 Agonism Beta-lactamase Assay, Phase 3 (AID 2283593);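 note: cells exposed to compound for 16 h before reading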
Procedure, shortened: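 Cellular ATP was quantified by CellTiter-Glo luminescence, read after 30 min at room temperature. Beforehand, HCT116 cells (4000/well) received compound 5 h post-seeding, 217-fold diluted from DMSO, then incubated 16 h at 37C.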

[5] = biological target: Cellular tumor antigen p53 (Homo sapiens) (UniProt P04637); experiment: TOX21_p53_BLA_p3_ratio: Tox21 HCT-116 p53 Agonism Beta-lactamase Assay, Ratio, Phase 3 (AID 2283596)
Procedure, shortened: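 HCT116 p53-bla cells (4000/well) given compound in DMSO (217-fold dilution) after 5 h, incubated 16 h at 37C. CCF4-AM substrate 2 h at room temperature; 460/530 nm emission ratio, gain fitted against DMSO.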

[6] = TOX21_p53_BLA_p4_viability: Viability Assessment in the Tox21 HCT-116 p53 Agonism Beta-lactamase Assay, Phase 4 (AID 2283597);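 note: hits lower the luminescence signal meaning cytotoxicity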
Procedure, shortened: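 HCT-116 p53-bla cells, 4000/well, dosed after 5 h attachment and incubated 16 h at 37 °C, 5% CO2. Viability from CellTiter-Glo ATP luminescence after 30 min at room temperature, taken after the beta-lactamase read; loss of signal indicates cytotoxicity.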

[7] = biological target: Cellular tumor antigen p53 (Homo sapiens) (UniProt P04637); experiment: TOX21_p53_BLA_p5_ratio: Tox21 HCT-116 p53 Agonism Beta-lactamase Assay, Ratio, Phase 5 (AID 2283599)
Procedure, shortened: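 Beta-lactamase reporter ratio (blue 460 nm over green 530 nm, 405 nm excitation) after 2 h CCF4-AM loading, in HCT-116 cells exposed 16 h at 37 C to compounds pinned at 217-fold dilution. Increases relative to DMSO baseline scored.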

[8] = TOX21_p53_BLA_p5_viability: Viability Assessment in the Tox21 HCT-116 p53 Agonism Beta-lactamase Assay, Phase 5 (AID 2283600)
Procedure, shortened: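 HCT-116 p53 beta-lactamase reporter cells, 4000/well, were exposed to compound (pin transfer, 217-fold dilution) for 16 hours at 37C. Cellular ATP was read by CellTiter-Glo luminescence after 30 min at room temperature.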

[9] = biological target: Cellular tumor antigen p53 (Homo sapiens) (UniProt P04637); experiment: TOX21_p53_BLA_p4_ratio: Tox21 HCT-116 p53 Agonism Beta-lactamase Assay, Ratio, Phase 4 (AID 2283601)
Procedure, shortened: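 Signal is the blue/green (460nm/530nm) ratio of cleaved versus uncleaved CCF4-AM substrate, read after 2 h substrate loading. Cells were HCT116 carrying the p53-responsive beta-lactamase reporter, dosed 16 h at 37C, 5% CO2; CellTiter-Glo measured in parallel.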

[10] = Tanguay_ZF_120hpf_MORT_legacy: (Legacy) Oregon State University Tanguay Lab 120 Hour Post-fertilization zebrafish Assay for Mortality (AID 2283633)
Procedure, shortened: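 Dechorionated Tropical 5D wild-type zebrafish embryos, one per well from 6 hpf, static exposure in 0.64% DMSO at 28C until 120 hpf. Mortality scored as binary by brightfield microscopy at 24 and 120 hpf.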

[11] = Tanguay_ZF_120hpf_YSE_legacy: (Legacy) Oregon State University Tanguay Lab 120 Hour Post-fertilization zebrafish Assay for Yolk Sac Edema (AID 2283634)
Procedure, shortened: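 Dechorionated Tropical 5D wild-type zebrafish embryos were exposed statically, one per well, from 6 to 120 hpf at 28C in 0.64% DMSO. Yolk sac edema was scored present/absent by brightfield at 120 hpf, and dead embryos were excluded.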

[12] = Tanguay_ZF_120hpf_AXIS_legacy: (Legacy) Oregon State University Tanguay Lab 120 Hour Post-fertilization zebrafish Assay for Body Axis Malformation (AID 2283635)
Procedure, shortened: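 Dechorionated wild-type Tropical 5D zebrafish embryos, one per well, statically exposed from 6 hpf to 120 hpf at 28C in 0.64% DMSO final. Body axis malformation scored present/absent by brightfield microscopy at 120 hpf; dead embryos excluded.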

[13] = Tanguay_ZF_120hpf_EYE_legacy: (Legacy) Oregon State University Tanguay Lab 120 Hour Post-fertilization zebrafish Assay for Eye Malformation (AID 2283636)
Procedure, shortened: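 Read-out is binary presence or absence of eye malformation, scored by brightfield microscopy at 120 hpf. Single larvae were exposed from 6 hpf in embryo medium containing 0.64% DMSO, with DMSO as baseline.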

[14] = Tanguay_ZF_120hpf_SNOU_legacy: (Legacy) Oregon State University Tanguay Lab 120 Hour Post-fertilization zebrafish Assay for Snout Malformation (AID 2283637)
Procedure, shortened: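 Snout malformation read as a yes/no call on brightfield images of 120 hpf larvae (Tropical 5D strain). Static exposure began at 6 hpf on dechorionated embryos in 0.64% DMSO, with gain of signal analysed versus DMSO controls.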

[15] = Tanguay_ZF_120hpf_JAW_legacy: (Legacy) Oregon State University Tanguay Lab 120 Hour Post-fertilization zebrafish Assay for Jaw Malformation (AID 2283638)
Procedure, shortened: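 Dechorionated Tropical 5D wild-type zebrafish embryos, one per well, exposed statically from 6 hpf to 120 hpf at 28C in 0.64% DMSO. Jaw malformation was scored by brightfield microscopy as present or absent. It was not scored in dead embryos.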

[16] = Tanguay_ZF_120hpf_OTIC_legacy: (Legacy) Oregon State University Tanguay Lab 120 Hour Post-fertilization zebrafish Assay for Otic Vesicle Malformation (AID 2283639)
Procedure, shortened: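 Tropical 5D wild-type zebrafish embryos were exposed statically in sealed, foil-covered plates at 28C until 120 hpf, with 0.64% (vol/vol) DMSO final. Otic vesicle malformation was scored present/absent by brightfield microscopy, with DMSO as baseline.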

[17] = Tanguay_ZF_120hpf_PE_legacy: (Legacy) Oregon State University Tanguay Lab 120 Hour Post-fertilization zebrafish Assay for Pericardial Edema (AID 2283640)
Procedure, shortened: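 Tropical 5D wild-type zebrafish embryos were statically exposed until 120 hpf at 28C, with 0.64% DMSO final. Pericardial edema was scored by brightfield as present or absent; endpoints were not scored in dead embryos.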

[18] = Tanguay_ZF_120hpf_BRAI_legacy: (Legacy) Oregon State University Tanguay Lab 120 Hour Post-fertilization zebrafish Assay for Brain Malformation (AID 2283641)
Procedure, shortened: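 Tropical 5D wild-type zebrafish embryos exposed statically until 120 hpf at 28C, 0.64% DMSO final, sealed and dark. Brain malformation scored present/absent by brightfield at 120 hpf; dead embryos excluded. Trimethyltin chloride 5uM positive control.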

[19] = ATG_XTT_Cytotoxicity: Cytotoxicity Assessment in the Attagene TRANS-FACTORIAL HepG2 Assay (AID 2283584);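 for AC50: XTT signal for cell number as viability in transfected HepG2 cells; cells exposed to compound for 24 h before reading; active means loss of viability signal versus DMSO baseline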
Procedure, shortened: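 HepG2 cells transiently transfected with GAL4-UAS multiple reporter units, dosed 24 h; cytotoxicity read by XTT as loss of signal versus DMSO baseline.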

[20] = biological target: Cellular tumor antigen p53 (Homo sapiens) (UniProt P04637); experiment: TOX21_p53_BLA_p2_ratio: Tox21 HCT-116 p53 Agonism Beta-lactamase Assay, Ratio, Phase 2 (AID 2283592)
Procedure, shortened: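 HCT-116 cells with p53-responsive beta-lactamase reporter, 4000 cells/well, preincubated 5 h, then compound in DMSO (217-fold dilution) for 16 h at 37C. CCF4-AM substrate 2 h at room temperature; 460/530 nm emission ratio fitted upward versus DMSO.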

Measured: AC50

Cellular tumor antigen p53 (Homo sapiens), sequence (P04637 whole entry, looked up): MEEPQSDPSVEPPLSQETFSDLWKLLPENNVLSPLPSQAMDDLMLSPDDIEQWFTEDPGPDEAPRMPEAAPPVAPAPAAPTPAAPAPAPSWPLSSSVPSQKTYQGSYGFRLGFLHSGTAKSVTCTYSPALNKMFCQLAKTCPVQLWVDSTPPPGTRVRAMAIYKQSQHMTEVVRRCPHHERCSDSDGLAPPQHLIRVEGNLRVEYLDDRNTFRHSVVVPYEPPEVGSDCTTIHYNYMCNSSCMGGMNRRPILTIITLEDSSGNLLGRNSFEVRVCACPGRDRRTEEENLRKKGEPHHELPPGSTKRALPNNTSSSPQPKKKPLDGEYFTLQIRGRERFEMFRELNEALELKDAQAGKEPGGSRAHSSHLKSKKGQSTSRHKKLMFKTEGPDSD

O=C(O)c1ccc([N+](=O)[O-])cc1
not listed: [19] | [20]
inactive: all other assays above

CC(C)C(C)(C)C(C)(C)C(C)(C)S
inactive: [19] | [3] | [20] | [4] | [5] | [7] | [8] | [9]

CCCCCCCCCCCCCOS(=O)(=O)O
inactive: [4] | [5]
active: [19] 148 µM | [3] 82.4 µM | [20] 85.6 µM | [6] 70.8 µM | [7] 85.4 µM | [8] 66.6 µM | [9] 83.6 µM

C=C(C)[C@@H]1CC[C@@H](C)C[C@@H]1O
inactive: [19] | [3] | [20] | [4] | [5] | [6] | [7] | [8] | [9]

CCCCCNCCCCC
inactive: [19] | [3] | [20] | [4] | [5] | [7] | [9]

CC(=O)OCc1ccc2c(c1)OCO2
inactive: [19] | [3] | [20] | [4] | [5] | [7] | [8] | [9]

NC(=O)NC1NC(=O)NC1=O (stereo unspecified)
inactive: [19] | [3] | [20] | [4] | [5] | [6] | [7] | [8] | [9]

CCCCC(CC)COC(=O)/C=C\C(=O)OCC(CC)CCCC (stereo unspecified)
inactive: [19] | [3] | [20] | [4] | [6] | [7] | [9]

Clc1nc(C(Cl)(Cl)Cl)c(Cl)c(Cl)c1Cl
inactive: [19] | [3] | [20] | [4] | [5] | [7] | [8]

O=c1[nH]nnc2ccccc12
inactive: [19] | [3] | [20] | [4] | [5] | [6] | [8] | [9]

CC(=O)Nc1ccc(C)cc1C
inactive: [19] | [3] | [20] | [4] | [5] | [7]

CCN(CC)c1ccc2c(-c3ccccc3C(=O)O)c3ccc(=[N+](CC)CC)cc-3oc2c1
inactive: [19] | [3] | [20] | [4] | [5] | [6] | [7] | [8] | [9]

CCCCCCCCCCCCCCCC(=O)O
inactive: [19] | [3] | [20] | [4] | [5] | [6] | [7] | [8] | [9]

CCCC(=O)C(C)=O
inactive: [19] | [3] | [20] | [4] | [5] | [8] | [9]

CCN(CC)c1ccc(C(=C2C=CC(=[N+](CC)CC)C=C2)c2ccc(S(=O)(=O)O)cc2S(=O)(=O)[O-])cc1
active: [3] 26.5 µM | [4] 23.1 µM | [6] 46.1 µM | [8] 36.1 µM
inactive: [19] | [20] | [5]

O=c1[nH]c(=O)n([C@H]2CCCO2)cc1F
inactive: [19] | [3] | [20] | [4] | [5] | [6] | [7] | [8] | [9]

NC(N)=NC(=O)c1nc(Cl)c(N)nc1N
inactive: [19] | [3] | [20] | [4] | [5] | [6] | [7] | [8] | [9]

CO[Si](C)(OC)c1ccccc1
inactive: [19] | [3] | [20] | [4] | [5] | [6] | [8] | [9]

N#Cc1ccccc1
inactive: [19] | [3] | [20] | [4] | [5] | [8] | [9]

CC(C)(C)C(=O)c1ccccc1
inactive: [19] | [3] | [20] | [4] | [5] | [7] | [8]

C[C@H]1C[C@H]2[C@@H]3CCC4=CC(=O)C=C[C@]4(C)[C@@]3(F)[C@@H](O)C[C@]2(C)[C@@]1(O)C(=O)COP(=O)(O)O
inactive: [19] | [3] | [20] | [4] | [5] | [6] | [8] | [9]

CCN(CC)CCOC(=O)c1ccc(N)cc1
inactive: [19] | [3] | [20] | [4] | [5] | [6] | [8]

COC(=O)OC
inactive: [19] | [3] | [20] | [4] | [5] | [6] | [7] | [8] | [9]

CCCCCCCCCCN
inactive: [19] | [3] | [20] | [4] | [5] | [6] | [7] | [8] | [9]
